Assay outcomes as filed in PubChem BioAssay.
The sample as a whole holds a higher share of hits than the screen did.
KDM5B inhibitor: inhibitors of human KDM5B histone demethylase; KDM5B demethylase, FDH-coupled NADH fluorescence (FDH is formaldehyde dehydrogenase); Potency, µM (titrated, usually from 57.7 µM), usual class: inhibitors; hit rate 2.6% among 220,000; AID 1347165; active = well fitted inhibition curve with a large enough effect; also: nearly all actives have a fitted effect of over 70% in size
Target sequence (Q9UGL1 whole entry, looked up): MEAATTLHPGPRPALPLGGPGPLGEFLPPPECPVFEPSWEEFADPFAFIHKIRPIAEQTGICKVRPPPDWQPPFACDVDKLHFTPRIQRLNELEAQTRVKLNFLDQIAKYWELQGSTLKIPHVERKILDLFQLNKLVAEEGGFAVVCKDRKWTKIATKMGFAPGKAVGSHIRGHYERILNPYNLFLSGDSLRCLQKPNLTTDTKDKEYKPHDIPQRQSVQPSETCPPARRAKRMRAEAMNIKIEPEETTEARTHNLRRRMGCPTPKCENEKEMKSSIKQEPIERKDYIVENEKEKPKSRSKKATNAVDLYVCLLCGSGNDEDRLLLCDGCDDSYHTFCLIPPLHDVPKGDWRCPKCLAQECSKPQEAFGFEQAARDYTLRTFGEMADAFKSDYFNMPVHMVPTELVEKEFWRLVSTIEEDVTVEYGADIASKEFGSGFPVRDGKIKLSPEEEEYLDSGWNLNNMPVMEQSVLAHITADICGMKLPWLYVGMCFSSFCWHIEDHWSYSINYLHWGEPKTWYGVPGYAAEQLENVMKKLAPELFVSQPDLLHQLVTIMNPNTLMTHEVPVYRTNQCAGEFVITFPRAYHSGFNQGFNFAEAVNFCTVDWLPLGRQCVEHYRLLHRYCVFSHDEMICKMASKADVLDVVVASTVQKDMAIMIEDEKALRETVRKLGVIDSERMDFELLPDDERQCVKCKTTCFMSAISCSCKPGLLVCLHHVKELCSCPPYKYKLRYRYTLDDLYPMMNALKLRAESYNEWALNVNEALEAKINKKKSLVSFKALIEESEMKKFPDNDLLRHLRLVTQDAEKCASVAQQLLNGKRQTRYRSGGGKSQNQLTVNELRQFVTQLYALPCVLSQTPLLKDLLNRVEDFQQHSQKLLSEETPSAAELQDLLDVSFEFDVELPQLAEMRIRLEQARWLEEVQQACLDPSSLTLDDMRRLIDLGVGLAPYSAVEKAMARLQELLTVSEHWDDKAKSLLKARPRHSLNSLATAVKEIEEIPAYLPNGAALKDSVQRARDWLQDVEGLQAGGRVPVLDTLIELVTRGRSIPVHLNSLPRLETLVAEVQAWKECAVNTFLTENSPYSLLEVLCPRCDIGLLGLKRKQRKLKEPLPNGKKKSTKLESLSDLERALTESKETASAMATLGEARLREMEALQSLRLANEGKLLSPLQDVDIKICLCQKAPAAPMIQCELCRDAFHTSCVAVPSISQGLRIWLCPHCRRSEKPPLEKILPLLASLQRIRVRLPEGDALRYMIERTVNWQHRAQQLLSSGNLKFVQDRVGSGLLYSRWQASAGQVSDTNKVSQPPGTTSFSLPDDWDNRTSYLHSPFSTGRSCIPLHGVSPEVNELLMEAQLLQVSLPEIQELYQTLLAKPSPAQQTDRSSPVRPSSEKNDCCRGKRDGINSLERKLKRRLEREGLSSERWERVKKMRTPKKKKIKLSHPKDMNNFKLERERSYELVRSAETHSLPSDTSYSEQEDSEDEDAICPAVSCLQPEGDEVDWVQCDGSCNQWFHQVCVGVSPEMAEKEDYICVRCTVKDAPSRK
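KDM5BΔAP (200 nM final) in 50 mM HEPES pH 7.5, 0.01% Tween-20 was preincubated 10 min at RT with compound over a concentration range. Substrate mix (H3K4me3 12.5 µM, α-KG 25 µM, Fe²⁺, ascorbate, NAD⁺, FDH) was added, and NADH fluorescence change over 30 min gave dose-response curves.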
A number is an active result; - = inactive.

SMILES	KDM5B inhibitor
CCc1nc(CN2CCN(c3ccc(C(F)(F)F)cn3)CC2)c(C)[nH]1	-
COCCNc1ccc2nnc(C)n2n1	-
CN1CCN(c2ccc(NC(=O)c3cccc(F)c3)nc2)CC1	-
O=C(COc1ccccc1)N1CCC2(CC1)NC(=O)N(c1cccc(F)c1)N2	-
O=C(C1CC1)N(Cc1ccc2c(c1)CN(S(=O)(=O)c1ccc(F)c(F)c1)CCO2)c1ccccc1	-
Cc1ccc(CN2CCC(N3CCCC(C(=O)NCCc4ccccc4)C3)CC2)o1 (stereo not drawn)	-
Cc1ccc(NC(=O)N2Cc3[nH]cnc3C[C@H]2c2nc(-c3ccc4ccccc4c3)no2)cc1	22.4µM
COc1ccc(C(=O)NC(C)c2nncn2C)cc1OC1CCN(C(C)=O)CC1 (stereo not drawn)	-
CCOc1ccc(-c2nc(-c3nnn4c3COC(c3ccc(OC)cc3)C4)no2)cc1 (stereo not drawn)	-
O=C(COc1ncnc2ccccc12)N(Cc1ccccc1)Cc1ccccc1	-
O=C(O)c1ccc(CN2Cc3[nH]cnc3C[C@H]2c2nc(-c3ccc(F)c(Cl)c3)no2)cc1	25.1µM
CCOCCCNCc1ccc(C)s1	-
Cc1ccc(C(=O)N2CCN(c3nnc4cccc(C)n34)CC2)cc1C	25µM
Cc1nnc(NC(=O)c2cc(-c3ccncc3)nc3ccccc23)s1	-
CN(C)c1ccc(C(=O)NC2CC(c3nnc(CO)n3C3CC3)C2)cn1 (stereo not drawn)	-
CC(C)CN(C(=O)CSc1nc(CN2CCOCC2)nc2ccccc12)C1CCS(=O)(=O)C1 (stereo not drawn)	-
C[C@@H]1C(=O)O[C@H]2[C@H]1CC[C@@]1(C)Cc3sc(NC(=O)c4ccc(N(C)C)cc4)nc3[C@@H](C)[C@H]21	28µM
CC(=O)NC(CO)C(=O)N1CCc2onc(-c3cccc4ccccc34)c2C1 (stereo not drawn)	31.6µM
O=C(c1cnccn1)N1CCC2(CN[S+](=O)([O-])c3cnccc3O2)C1 (stereo not drawn)	-
CCc1ccc(N2CC(c3noc(-c4ccccc4)n3)CC2=O)cc1 (stereo not drawn)	-
COc1ccc(OC)c(NC(=O)COC(=O)c2sccc2C)c1	-
Cc1ccccc1C(C)NC(=O)c1ccc2c(c1)NC(=O)CS2 (stereo not drawn)	-
CC(=O)c1cc(C(=O)N2CCCC(CCc3ccccc3C)C2)[nH]n1 (stereo not drawn)	-
COCCNc1nc2c(S(=O)(=O)c3ccc(C)c(C)c3)nnn2c2ccc(Cl)cc12	-
COc1ccc(-c2cc3c(ccn3C(C)C)c(C(=O)NCc3c(C)cc(C)[nH]c3=O)n2)cc1	25µM
SMILES	KDM5B inhibitor
COCc1noc(CC2CCOC3(CCN(C(=O)c4c[nH]c5ccccc45)CC3)C2)n1 (stereo not drawn)	-
Cc1ncoc1C(=O)NCC1Cn2cccc2C(=O)N1Cc1ccccc1 (stereo not drawn)	-
CN1[C@@H](CCC(=O)N2CCC(O)CC2)CNC(=O)[C@@H]2[C@H]1CCN2Cc1ccc(S(C)(=O)=O)cc1	-
COCCN1C(=O)C(=O)/C(=C(/O)c2ccc(OC)c(C)c2)C1c1ccc(Cl)cc1Cl (stereo not drawn)	-
CC(=O)Nc1ccc(CC(=O)N2CCc3c(nc4cc(-c5ccccc5)[nH]n4c3=O)C2)cc1	22µM
Cc1ccc(C)c([S+](=O)([O-])c2nnn3c2nc(NC2CC2)c2ccccc23)c1	79µM
Cc1cc(C)cc(-c2nc(C3CC(=O)N(c4ccc(Cl)cc4)C3)no2)c1 (stereo not drawn)	-
COc1cccc(C(O)c2nc(C(=O)NCc3ccco3)c(C)o2)c1 (stereo not drawn)	-
O=C1CC(c2noc(-c3ccoc3)n2)CN1C1CCCCC1 (stereo not drawn)	-
CCc1ccc(N2CC(c3noc(-c4ccc(C)nc4)n3)CC2=O)cc1 (stereo not drawn)	-
CSCc1ccc(C(=O)Nc2ccccc2C(F)(F)F)cc1	-
COc1ccc(CNC(=O)CC[C@H]2CNC(=O)[C@@H]3[C@@H](CCN3Cc3ccc(F)cc3)N2C)cc1	-
Cn1ncc(N2CCN(c3cc(C4CC(O)C4)nc(N)n3)CC2)cc1=O (stereo not drawn)	-
CC(=O)c1c(C)[nH]c(C(=O)C(C)Sc2ccccc2Br)c1C (stereo not drawn)	-
CCCNC(=O)CN(C)Cc1cccc2cccnc12	-
CC(C)NC(=O)N1CCC[C@@H](O)[C@H](NC(=O)c2ccc(OCCN3CCCC3)cc2)C1	-
O=C(Nc1cccc(C(F)(F)F)c1)c1nc2c(o1)CCN(Cc1cccc(F)c1)CC2	28µM
N#Cc1ccc(N2C[C@@H]3OCC(=O)N(CC4CCCCC4)[C@@H]3C2)nc1	35µM
CN(C)C[C@@H]1CN(Cc2ccncc2)C[C@H]1N	18µM
O=C(NCCC12CC3CC(CC(C3)C1)C2)C12CC3CC(CC(C3)C1)C2	-
Cc1ccc(Nc2cc(C(=O)N3CCOCC3)c3ccccc3n2)cc1	-
O=C(NCc1ccc(F)cc1)N1CCC(Oc2ncccc2C(=O)N2CCCCC2)C1 (stereo not drawn)	-
CN1CCCN(S(=O)(=O)c2ccc(Cl)cc2)c2ccccc21	-
CCCNC(=O)[C@@H]1Cc2c[nH]c3cccc(c23)[C@H](CC(C)C)N1	-
CN1CCC(Cn2ccc3c(N4CCOCC4)nc(-c4ccc5cn[nH]c5c4)cc32)CC1	35.5µM
SMILES	KDM5B inhibitor
CCOc1ccc(-n2nnnc2CNS(=O)(=O)c2ccccc2Cl)cc1	-
CC(C)NC(=O)Cn1ccn2nc(-c3ccccc3)c(CO)c2c1=O	-
Cc1cc(NC(=O)C2CCN(c3cc(C(F)(F)F)ncn3)CC2)ccc1Br	28µM
CCc1c(C)sc(NC(=O)Cc2ccc(Cl)cc2)c1C#N	-
NC(=O)C1CCN(C(=O)CCc2c[nH]c3ccccc23)CC1	-
NC1CCC(n2cc(C(=O)NC3CCCN(c4ncccn4)C3)nn2)CC1 (stereo not drawn)	25µM
Cc1ccccc1-n1c(C)c(C)c2c1ncn1nc(-c3cccnc3)nc21	-
Cn1cc(-c2cnc(NC(=O)c3c[nH]c4ccccc34)c3c2CCO3)cn1	-
CCOc1cc(C)c(C(C)C)cc1S(=O)(=O)n1ccnc1C	-
Cc1ccc(OCCOc2ccc(Cl)cc2/C=C(/C#N)c2ccccc2)cc1	-
CCc1nc(-c2c3n(c(=O)n(CC(N)=O)c2=O)CCCCC3)no1	-
O=C1NCCCCCCN(C(=O)c2ccco2)[C@H]2C[C@H](C(=O)N3CCN(c4ccccn4)CC3)C[C@@H]12	25.1µM
CCOC(=O)c1ccc(NC(=O)Cn2c(N3CCc4ccccc4C3)nc(C)cc2=O)cc1	-
CN1CCOc2c(C(=O)NCCc3cnc[nH]3)cc(-c3cccnc3)cc21	-
O=C1CN(C(=O)Cn2ccc3ccc(OCc4ccccc4)cc32)CCN1	-
COc1cccc(-c2noc(CC3CCN(C(=O)c4cccc(Cl)c4)CC3)n2)c1	-
CC(=O)c1cccc(NC(=O)Cc2csc(-n3nc(C)c(Cc4ccccc4)c3C)n2)c1	-
COc1ccc(NC(=O)C(=O)c2c(C)[nH]c3ccccc23)cc1	-
CN(C)CC#CC(O)(c1ccccc1)C1(C)CCCC1 (stereo not drawn)	-
Cc1ccccc1OCC(=O)NCc1nnc2c(-c3nc(C4CC4)no3)cccn12	-
O=C1Nc2ccc(/C=C/c3ccccc3)cc2C(=O)N2C[C@H](O)C[C@@H]12	28µM
COc1ccc(-c2nnc3ccc(N4C[C@@H](C)O[C@@H](C)C4)nn23)nc1	-
COc1ccc(CN2CCCC23Cc2ccccc2CNC3=O)cc1F (stereo not drawn)	-
O=C1CCN(S(=O)(=O)c2ccccc2)CCCC(C(=O)NCCN2CCOCC2)CCN1 (stereo not drawn)	-
CC(=O)N1CCN(C(=O)c2cccc3c(=O)c(C)c(-c4ccccc4)oc23)CC1	-
COc1ccc(-c2cn3c(n2)CO[C@@H](CNC(C)=O)C3)cc1	-
COc1ccc(N(Cc2cc3ccccc3[nH]c2=O)C(=O)c2cccc(Cl)c2)cc1	-
